Data on 34 molecules can be found in PubChem BioAssay (NCATS).

Records with an inconclusive call do not appear. Values without a mark were called inactive. Active and inactive are the calls of the source. Calls come from the whole dose curve; as a rule, active = well fitted cell-killing curve with a large enough effect; inconclusive = small, poorly fitted or top-dose-only effect, or effect the other way; inactive = no such curve, though single readings can be large or run the other way.
Potency is the fitted concentration of half-maximal effect.

One assay can be described thus: Quantitative High-Throughput drug screen in 47 multiple myeloma cell lines against the NCATS MIPE library collection: MM1R_ATCC cell viability assay (AID 1918981). Note: nearly all actives have a fitted effect of over 35% in size. Conditions: MM1R multiple myeloma cells, CellTiter-Glo viability, 48 h; series mostly up to 45.8 µM; viability (% of control): at the top concentration. In a few lines:
(§1)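 Myeloma cells (500/well) treated with MIPE 4.0 compounds for 48 h at 37 °C, 5% CO2. Viability read as ATP via CellTiter-Glo luminescence after 5 min at RT; DMSO-only wells = 100%, media-only = 0% viability.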
As for `Cn1c(CNc2ccc(C(=N)N)cc2)nc2cc(C(=O)N(CCC(=O)O)c3ccccn3)ccc21`, the “viability (% of control)” value is 117% [at 23.2 µM]. In the case of `O=C(c1cncc(Br)c1)N1CCC(N2CCCC2)CC1`, the “viability (% of control)” value was 124%. For the molecule `CC[C@@H]1C(=O)N(C)c2cnc(Nc3ccc(C(=O)NC4CCC(N5CCN(CC6CC6)CC5)CC4)cc3OC)nc2N1C(C)C` (some centres undefined), the Potency is 1.87 µM (active). `CN(C)CC=CC(=O)Nc1cc2c(Nc3ccc(F)c(Cl)c3)ncnc2cc1O[C@H]1CCOC1`: the Potency is 13.2 µM (active). As for `CC1(C)O[C@@H]2C[C@@H]3[C@H]4C[C@@H](F)C5=CC(=O)C=C[C@]5(C)[C@@]4(F)[C@@H](O)C[C@]3(C)[C@]2(C(=O)CO)O1`, the “viability (% of control)” value is 97%. `Cc1[nH]c2ccccc2c1CCNCc1ccc(C=CC(=O)NO)cc1`: the Potency is 0.0296 µM (active). Take `NC(=O)c1c(OCc2c(F)cc(Br)cc2F)nsc1NC(=O)NCCCCN1CCCC1`: the Potency is 20.9 µM (active). The same measure, in the same setting: the result for `Nc1ccn([C@@H]2O[C@H](CO)[C@H](O)C2(F)F)c(=O)n1` reads 0.0093 µM (active). On to `C[C@]1(CO)CN(c2cc(C(=O)Nc3ccc4c(c3)-c3c(c(C(N)=O)nn3-c3ccc(F)cc3)CC4)c(Cl)cn2)C[C@@]1(C)CO`, for which the Potency was 8.33 µM (active).

Regarding `Clc1cccc(-n2nnnc2NCc2ccccc2Oc2ccccn2)c1Cl`, the “viability (% of control)” value is 119%. `Cn1cc(-c2ccncc2)c(-c2ccc(OCc3ccc4ccccc4n3)cc2)n1`: the Potency was 10.5 µM (active). For the molecule `Cc1nc2cnc3ccc(C#Cc4cccnc4)cc3c2n1-c1ccc(C(C)(C)C#N)cc1`, the Potency was 0.166 µM (active). As for `COc1cc(OC2CCN(C)CC2)ccc1Nc1ncc2c(n1)n(C1CCCC1)c(=O)n2C`, the Potency is 18.7 µM (active). As for `COc1cc2c(Nc3ccc(NC(=O)c4ccccc4)cc3)ncnc2cc1OCCCN1CCOCC1`, the Potency is 23.5 µM (active).

In the case of `O=c1[nH]nc(Sc2ncc([N+](=O)[O-])s2)n1-c1ccc2c(c1)OCCO2`, the Potency is 1.32 µM (active). Same read-out and setting: the result for `COc1ccc(F)c(F)c1C(=O)c1cnc(NC2CCN(S(C)(=O)=O)CC2)nc1N` reads 2.09 µM (active). For the molecule `CC(C)(C)NC(=O)[C@H]1CN(Cc2cccnc2)CCN1C[C@@H](O)C[C@@H](Cc1ccccc1)C(=O)N[C@H]1c2ccccc2C[C@H]1O`, the Potency was 26.4 µM (active). Still for that read-out and setting: the result for `O=C(Cc1ccc(-c2ccc(OCCN3CCOCC3)cc2)cn1)NCc1ccccc1` reads 0.187 µM (active); that for `Cc1cn2c(-c3cn[nH]c3)cnc2c(Nc2ccc(C(=O)N3CCNCC3)cc2F)n1`, 20.9 µM (active); that for `Cc1cc(Nc2cc(CN3CCOCC3)c3nc(C)c(Cc4ccc(Cl)cc4F)n3n2)n[nH]1`, 18.7 µM (active). With `Cc1coc2c1C(=O)C(=O)c1c-2ccc2c1CCCC2(C)C`, the Potency was 18.7 µM (active). In the case of `C[C@@H](Oc1cc(-n2cnc3ccc(CN4CCN(C)CC4)cc32)sc1C(N)=O)c1ccccc1C(F)(F)F`, the Potency was 0.059 µM (active). Still for that read-out and setting: then `CC(C)=CCCC(C)=CCCC(C)=CCSc1ccccc1C(=O)O`, with 3.32 µM (active); and `COC(=O)Nc1ccc(-c2nc(N3CCOCC3)c3cnn(C4CCN(Cc5cccnc5)CC4)c3n2)cc1`, with 1.48 µM (active); and `COc1cc2c(NC3CCN(C(C)C)CC3)nc(C3CCCCC3)nc2cc1OCCCN1CCCC1`, with 6.62 µM (active). Regarding `COCCOc1ccc2c(c1)ncn2-c1ccc2cccc(N3CCC(N)CC3)c2n1`, the Potency is 1.66 µM (active). As for `Cn1cncc1[C@@](N)(c1ccc(Cl)cc1)c1ccc2c(c1)c(-c1cccc(Cl)c1)cc(=O)n2C`, the Potency was 23.5 µM (active).

As for `CCc1c2c(nc3ccc(O)cc13)-c1cc3c(c(=O)n1C2)COC(=O)[C@]3(O)CC`, the Potency is 0.0118 µM (active). The same measure, in the same setting: the result for `O=C(Nc1ncc(-c2cc(C(F)F)nn2-c2c(Cl)cccc2Cl)s1)C1CC1` reads 1.32 µM (active); that for `O=C(O)C1(Cc2cccc(Nc3nccs3)n2)CCC(Oc2cccc(Cl)c2F)CC1` (centres undefined), 0.469 µM (active). Take `CN1CCN(Cc2ccc(NC(=O)Nc3ccc(Oc4cc(NC(=O)C5CC5)ncn4)cc3)cc2C(F)(F)F)CC1`: the Potency was 0.332 µM (active). `COc1cccc(-c2ccc(NC(=O)C3=C(C(=O)O)CCC3)c(F)c2)c1`: the Potency was 23.5 µM (active).

In the case of `c1ccc2c(CCNc3ccc(Nc4ccncc4)cc3)c[nH]c2c1`, the Potency was 3.32 µM (active).

A further assay is described as follows: Quantitative High-Throughput drug screen in 47 multiple myeloma cell lines against the NCATS MIPE library collection: L363_DSMZ cell viability assay (AID 1918984). Note: nearly all actives have a fitted effect of over 40% in size. The following applies: L363 myeloma viability, CellTiter-Glo ATP luminescence, 48 h; series mostly up to 45.8 µM; viability (% of control): at the top concentration. The procedure, abridged: as §1
On to `O=C(NCCS(=O)(=O)c1ccc(C(F)(F)F)cn1)c1ccc(Cl)cc1`, for which the “viability (% of control)” value is 145%. As to `Cn1c(CNc2ccc(C(=N)N)cc2)nc2cc(C(=O)N(CCC(=O)O)c3ccccn3)ccc21`, the “viability (% of control)” value is 111% [at 23.2 µM]. In the case of `CC[C@@H]1C(=O)N(C)c2cnc(Nc3ccc(C(=O)NC4CCC(N5CCN(CC6CC6)CC5)CC4)cc3OC)nc2N1C(C)C` (some centres undefined), the Potency is 0.0148 µM (active). Regarding `Cn1cc(-c2ccncc2)c(-c2ccc(OCc3ccc4ccccc4n3)cc2)n1`, the Potency was 2.64 µM (active). Still for that read-out and setting: then `COc1cc(OC2CCN(C)CC2)ccc1Nc1ncc2c(n1)n(C1CCCC1)c(=O)n2C`, with 7.43 µM (active); and `O=c1[nH]nc(Sc2ncc([N+](=O)[O-])s2)n1-c1ccc2c(c1)OCCO2`, with 3.72 µM (active). Consider `COc1ccc(F)c(F)c1C(=O)c1cnc(NC2CCN(S(C)(=O)=O)CC2)nc1N`, for which the Potency is 1.32 µM (active). The same measure, in the same setting: then `O=C(Cc1ccc(-c2ccc(OCCN3CCOCC3)cc2)cn1)NCc1ccccc1`, with 0.0148 µM (active); and `Cc1coc2c1C(=O)C(=O)c1c-2ccc2c1CCCC2(C)C`, with 0.0418 µM (active); and `C[C@@H](Oc1cc(-n2cnc3ccc(CN4CCN(C)CC4)cc32)sc1C(N)=O)c1ccccc1C(F)(F)F`, with 0.0118 µM (active). On to `COC(=O)Nc1ccc(-c2nc(N3CCOCC3)c3cnn(C4CCN(Cc5cccnc5)CC4)c3n2)cc1`, for which the “viability (% of control)” value is 129%. `COc1cc2c(NC3CCN(C(C)C)CC3)nc(C3CCCCC3)nc2cc1OCCCN1CCCC1`: the Potency is 5.26 µM (active). Same read-out and setting: then `COCCOc1ccc2c(c1)ncn2-c1ccc2cccc(N3CCC(N)CC3)c2n1`, with 0.187 µM (active); and `O=C(Nc1ncc(-c2cc(C(F)F)nn2-c2c(Cl)cccc2Cl)s1)C1CC1`, with 0.235 µM (active). Regarding `CN1CCN(Cc2ccc(NC(=O)Nc3ccc(Oc4cc(NC(=O)C5CC5)ncn4)cc3)cc2C(F)(F)F)CC1`, the “viability (% of control)” value was 107%. For `c1ccc2c(CCNc3ccc(Nc4ccncc4)cc3)c[nH]c2c1`, the Potency is 4.69 µM (active).
